Data as given in PubChem BioAssay (EPA / NIEHS).
Active and inactive are the calls of the source. The calls were made as follows: active = hit-call score of the fitted dose curve at least 0.9, where 1 is the maximum; inactive = score below 0.9.

Test: ATG_M_19_CIS: Attagene CIS-FACTORIAL HepG2 Assay for M19 Transcription Factor (Internal Marker) (AID 2282939)
Details: HepG2 Attagene CIS-FACTORIAL M19 internal marker reporter; actives raise or lower the signal
Protocol: ATG_CIS is a cell-based, multiplexed-readout assay that uses HepG2, a human liver cell line, with measurements taken at 24 hours after chemical dosing in a 24-well plate.ATG_M_19_CIS is one of 52 assay component(s) measured or calculated from the ATG_CIS assay. It is designed to make measurements of mRNA induction, a form of inducible reporter, as detected with fluorescence intensity signals by Reverse transcription polymerase chain reaction (RT-PCR) and Capillary electrophoresis technology.Data from the assay component ATG_M_19_CIS was analyzed into 1 assay endpoint. This assay endpoint, ATG_M_19_CIS, was analyzed with bidirectional fitting relative to DMSO as the negative control and baseline of activity. Using a type of inducible reporter, measures of mRNA for gain or loss-of-signal activity can be used to understand the background control at the transcription factor-level as they relate to the gene . Furthermore, this assay endpoint can be referred to as a secondary readout, because this assay has produced multiple assay endpoints where this one serves a background control function. To generalize the intended target to other relatable targets, this assay endpoint is annotated to the background measurement intended target family, where the subfamily is internal marker.
Human liver HepG2 cells are transiently transfected with multiple reporter transcription units (MRTUs) in 6-well plates using FuGene 6 reagent (Roche; 3 ml FuGene/1 mg DNA). The MRTU constructs are regulated by a cis-regulating element (promoter). […] A major difference between the CIS and TRANS system is that in CIS activities of endogenous TFs are measured, whereas the TRANS assay evaluates changes in activities of exogenous, chimeric NR-Gal4 proteins. […] At the end of 24 hour incubation, total RNA was isolated using TriZol reagent (Invitrogen). The isolated RNA is then reverse-transcribed using oligo(dT) primer and Mo-MLV reverse transcriptase (Invitrogen) with DNAse I (Ambion) treatment for 30 min. The one-tenth of the produced cDNA was amplified by PCR using Taq DNA polymerase (Invitrogen) and two reporter sequence-specific primers. The PCR products were fluorescently labeled by primer extension with 6-arboxyfluorescein (6-FAM) 5'-labeled reporter sequence-specific primer (2 min at 95 C, 20 s at 68 C and 10 min at 72 C) and these products were digested with 5U of HpaI (New England Biolabs) for 2h at 37 C. The fragments were purified using Qiaquick PCR columns (Qiagen), analyzed on an ABI 3130xL genetic analyzer (Applied Biosystems) with peak positions identified by using a set of X-rhodamine (ROX)-labeled MapMarker1000 molecular weight standards (BioVentures). The raw capillary electrophoresis data was processed using Attagraph software (Attagene).

SMILES | outcome | AC50
Cc1cc(SCc2sc(-c3ccc(C(F)(F)F)c(F)c3)nc2C)ccc1OCC(=O)O | inactive | 
Nc1ccc(-c2ccccc2)cc1 | inactive | 
O=c1[nH]c(=O)n(Cl)c(=O)n1Cl | inactive | 
C=CC(=O)[O][Sn]([CH2]CCC)([CH2]CCC)[CH2]CCC | inactive | 
O=c1oc2ccccc2c(O)c1C(CC(O)c1ccc(-c2ccc(Br)cc2)cc1)c1ccccc1 (stereo not given) | inactive | 
O=C1c2ccccc2C(=O)C1C(=O)C(c1ccccc1)c1ccc(Cl)cc1 (stereo not given) |  | 33.4 µM (active)
O=C(CBr)c1ccc(O)cc1 | inactive | 
Oc1c(Br)cc(Br)cc1Br | inactive | 
CCCCC(CC)C(=O)Cl (stereo not given) | inactive | 
CS(=O)(=O)c1ccc(C(=O)C2C(=O)CCCC2=O)c(Cl)c1COCC(F)(F)F | inactive | 
O=c1[nH]c2ccccc2n1C1CCN(CCCC(c2ccc(F)cc2)c2ccc(F)cc2)CC1 | inactive | 
CC1(C)[C@H](/C=C2\CCSC2=O)[C@@H]1C(=O)OCc1coc(Cc2ccccc2)c1 | inactive | 
Clc1cccc(Cl)c1Cl | inactive | 
Nc1c(Oc2ccccc2)cc(O)c2c1C(=O)c1ccccc1C2=O | inactive | 
CC(=Cc1ccccc1)[N+](=O)[O-] | inactive | 
CC(C)(C#N)N=NC(C)(C)C#N | inactive | 
N#Cc1ccncc1 | inactive | 
CC(c1ccc(O)cc1)c1ccc(O)cc1 | inactive | 
O=[N+]([O-])c1cc([As](=O)(O)O)ccc1O | inactive | 
CCCCCCCCCCCCCCC(Br)C(=O)O (stereo not given) |  | 183 µM (active)

SMILES | outcome | AC50
OC[P+](CO)(CO)CO | inactive | 
CCC[N+](CCC)(CCC)CCC | inactive | 
CC(C)(c1ccc(O)c(-c2ccccc2)c1)c1ccc(O)c(-c2ccccc2)c1 | inactive | 
O=S(=O)(F)C(F)(F)C(F)(F)C(F)(F)C(F)(F)F | inactive | 
CCOc1cc(C=O)ccc1O | inactive | 
OC(Cc1ccccc1Cl)(Cn1[nH]cnc1=S)C1(Cl)CC1 (stereo not given) |  | 64.6 µM (active)
CC(c1ccccc1)(c1ccc(O)cc1)c1ccc(O)cc1 | inactive | 
O=NN1CCCCCCC1 | inactive | 
CN(N=O)c1ccc([N+](=O)[O-])cc1 | inactive | 
Cc1cc(Cl)ccc1O | inactive | 
CC(C)=CC1C(C(=O)OCc2cccc(Oc3ccccc3)c2)C1(C)C (stereo not given) | inactive | 
C#CCOC(=O)/C=C(C)/C=C/CC(C)CCCC(C)C (stereo not given) | inactive | 
O=NN1CCCCCC1 | inactive | 
O=C=Nc1ccc(Cl)cc1 | inactive | 
Cc1cccc(N=Nc2ccc(N(C)C)cc2)c1 | inactive | 
C=CCCl | inactive | 
C[CH2][Hg][S]c1ccccc1C(=O)O | inactive | 
ClCCCCl | inactive | 
O=C(NC(=O)c1c(F)cccc1F)Nc1cc(Cl)c(F)c(Cl)c1F | inactive | 
CCCCOP(=O)(CCCC)OCCCC | inactive | 
